Targets with a hit are over-represented here; the source holds about 7,900 in all. About 0.6% of all pairs of compound and target were hits.
Columns and labels:
Test in all cases: log2 fold change, soluble protein after heating vs DMSO (PISA); higher = thermal stabilisation; K562 cells, 10 uM, 30 min; active = over 0.2 and 3.5 SD of the protein, either way, in both replicates (recomputed)
[1] = compound: NC(=O)Nc1cc(-c2cccc(F)c2)sc1C(=O)N[C@H]1CCCNC1
Outline: (§1)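 For each measurement, 10 μM compound was applied for 30 min to K562 cells at 2×10^6 cells/mL. Aliquots were heated for 3 min across 48°C-58°C, pooled, and extracted in PBS with 0.5% NP-40 at 4°C; the supernatant after 21,000xg for 90 min was soluble protein. This was quantified by TMTpro 16plex LC-MS/MS with channel sums equalised, and thermal stability was reported relative to control samples from duplicates, on a log2 fold-change scale.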

[2] = compound: NC(=O)c1cnc(N[C@@H]2CCCC[C@@H]2N)nc1Nc1cccc(-n2nccn2)c1
Outline: as §1

[3] = compound: NC1(c2ccc(-c3nc4ccn5c(=O)[nH]nc5c4cc3-c3ccccc3)cc2)CCC1
Outline: as §1

[4] = compound: NCC(=O)Nc1ccc(-n2nc(C(F)(F)F)cc2-c2ccc3c(ccc4ccccc43)c2)cc1
Outline: as §1

entinostat = compound: Nc1ccccc1NC(=O)c1ccc(CNC(=O)OCc2cccnc2)cc1 [entinostat]
Outline: as §1

vorinostat = compound: O=C(CCCCCCC(=O)Nc1ccccc1)NO [vorinostat]
Outline: as §1

citarinostat = compound: O=C(CCCCCCNC(=O)c1cnc(N(c2ccccc2)c2ccccc2Cl)nc1)NO [citarinostat]
Outline: as §1

silmitasertib = compound: O=C(O)c1ccc2c(c1)nc(Nc1cccc(Cl)c1)c1ccncc12 [silmitasertib]
Outline: as §1

[5] = compound: O=C1NC(=O)C(c2cnc3ccccn23)=C1c1cn2c3c(cc(F)cc13)CN(C(=O)N1CCCCC1)CC2
Outline: as §1

[6] = compound: c1cc(OCCN2CCCCC2)cc(-c2n[nH]c3ccc(-c4nnc[nH]4)cc23)c1
Outline: as §1

Measured: log2 fold change

TFRC (UniProt P02786)
inactive: [1] -0.021 | [2] -0.031 | [4] -0.001 | entinostat -0.008 | vorinostat -0.02 | citarinostat 0.062 | silmitasertib 0.006 | [5] -0.023 | [6] -0.071
active: [3] -0.823

THADA (UniProt Q6YHU6)
Chain of UniProt Q6YHU6 (Q6YHU6 whole entry, looked up): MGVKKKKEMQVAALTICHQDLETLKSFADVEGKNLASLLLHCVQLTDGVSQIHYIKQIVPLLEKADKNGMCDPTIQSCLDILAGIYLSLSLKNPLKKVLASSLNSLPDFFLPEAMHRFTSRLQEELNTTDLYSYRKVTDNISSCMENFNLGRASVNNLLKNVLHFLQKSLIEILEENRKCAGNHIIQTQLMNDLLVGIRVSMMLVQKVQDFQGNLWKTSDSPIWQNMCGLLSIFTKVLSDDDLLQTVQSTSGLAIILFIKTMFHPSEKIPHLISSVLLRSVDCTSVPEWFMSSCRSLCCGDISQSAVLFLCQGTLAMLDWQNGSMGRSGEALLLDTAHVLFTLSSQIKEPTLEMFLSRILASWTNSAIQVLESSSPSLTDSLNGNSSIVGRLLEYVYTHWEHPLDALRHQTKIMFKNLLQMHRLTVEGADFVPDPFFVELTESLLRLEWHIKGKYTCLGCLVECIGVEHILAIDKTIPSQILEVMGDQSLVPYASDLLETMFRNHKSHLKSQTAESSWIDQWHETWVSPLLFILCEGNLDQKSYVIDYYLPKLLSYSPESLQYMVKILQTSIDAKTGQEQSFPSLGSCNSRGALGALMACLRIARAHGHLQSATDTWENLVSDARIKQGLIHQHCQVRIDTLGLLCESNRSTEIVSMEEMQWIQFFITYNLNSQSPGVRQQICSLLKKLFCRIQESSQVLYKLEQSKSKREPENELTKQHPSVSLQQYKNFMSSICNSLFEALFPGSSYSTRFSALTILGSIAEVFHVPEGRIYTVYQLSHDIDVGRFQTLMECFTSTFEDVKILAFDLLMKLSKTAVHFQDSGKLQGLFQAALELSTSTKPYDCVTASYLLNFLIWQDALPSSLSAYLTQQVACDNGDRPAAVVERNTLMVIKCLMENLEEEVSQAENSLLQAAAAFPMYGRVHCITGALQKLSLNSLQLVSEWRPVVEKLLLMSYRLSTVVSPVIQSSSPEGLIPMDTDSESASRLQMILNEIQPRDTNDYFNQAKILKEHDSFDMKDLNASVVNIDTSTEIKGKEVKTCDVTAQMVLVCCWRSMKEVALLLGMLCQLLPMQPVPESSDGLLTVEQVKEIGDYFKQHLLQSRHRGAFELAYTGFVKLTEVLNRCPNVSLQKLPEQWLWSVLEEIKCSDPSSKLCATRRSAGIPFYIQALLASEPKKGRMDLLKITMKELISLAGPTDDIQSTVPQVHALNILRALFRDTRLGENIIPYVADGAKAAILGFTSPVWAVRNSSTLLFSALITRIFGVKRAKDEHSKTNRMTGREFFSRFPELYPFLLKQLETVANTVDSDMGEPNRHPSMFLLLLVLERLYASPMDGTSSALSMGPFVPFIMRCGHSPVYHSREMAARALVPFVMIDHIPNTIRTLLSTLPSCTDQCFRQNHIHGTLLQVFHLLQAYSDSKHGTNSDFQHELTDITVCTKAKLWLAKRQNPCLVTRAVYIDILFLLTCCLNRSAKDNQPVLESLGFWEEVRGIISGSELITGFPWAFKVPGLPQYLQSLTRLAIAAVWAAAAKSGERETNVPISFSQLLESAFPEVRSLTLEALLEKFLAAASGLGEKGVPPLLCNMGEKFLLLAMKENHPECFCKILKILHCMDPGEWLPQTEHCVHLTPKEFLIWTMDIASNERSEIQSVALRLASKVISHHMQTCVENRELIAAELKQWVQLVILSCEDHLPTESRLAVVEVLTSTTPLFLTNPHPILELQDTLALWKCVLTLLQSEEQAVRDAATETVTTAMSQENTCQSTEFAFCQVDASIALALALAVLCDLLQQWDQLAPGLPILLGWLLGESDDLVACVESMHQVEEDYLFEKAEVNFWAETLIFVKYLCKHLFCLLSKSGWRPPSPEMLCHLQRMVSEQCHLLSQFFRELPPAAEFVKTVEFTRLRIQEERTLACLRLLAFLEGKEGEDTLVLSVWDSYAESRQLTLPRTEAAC
inactive: [1] 0.004 | [2] -0.085 | [3] -0.147 | [4] -0.082 | entinostat 0.014 | vorinostat -0.001 | citarinostat 0.121 | silmitasertib -0.061 | [5] -0.025 | [6] -0.013

STARD7 (UniProt Q9NQZ5)
Chain of UniProt Q9NQZ5 (Q9NQZ5 whole entry, looked up): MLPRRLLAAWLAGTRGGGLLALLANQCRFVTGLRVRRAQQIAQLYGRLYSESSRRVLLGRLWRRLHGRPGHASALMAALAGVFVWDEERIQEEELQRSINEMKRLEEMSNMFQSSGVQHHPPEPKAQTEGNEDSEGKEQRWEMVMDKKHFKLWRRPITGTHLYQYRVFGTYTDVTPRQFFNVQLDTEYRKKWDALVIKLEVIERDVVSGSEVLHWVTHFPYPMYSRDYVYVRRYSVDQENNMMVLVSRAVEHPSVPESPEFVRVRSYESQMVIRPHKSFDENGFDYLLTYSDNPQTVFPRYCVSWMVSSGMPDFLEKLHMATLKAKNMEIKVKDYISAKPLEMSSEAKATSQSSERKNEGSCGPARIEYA
inactive: [1] -0.048 | [2] -0.113 | [3] -0.088 | [4] 0.012 | entinostat 0.008 | vorinostat 0.114 | citarinostat 0.073 | silmitasertib -0.011 | [6] -0.089
active: [5] 0.341

TIPRL (UniProt O75663)
active: [3] -0.209
inactive: [1] -0.057 | [2] -0.114 | [4] -0.068 | entinostat 0.033 | vorinostat 0.095 | citarinostat 0.069 | silmitasertib -0.032 | [5] -0.06 | [6] -0.012

TJP2 isoform 7 (UniProt Q9UDY2)
inactive: [1] -0.129 | [2] -0.007 | [3] -0.171 | [4] -0.051 | entinostat 0.014 | vorinostat 0.161 | citarinostat 0.039 | silmitasertib -0.061 | [5] 0.025 | [6] -0.167

SNRNP40 (UniProt Q96DI7)
Chain of UniProt Q96DI7 (Q96DI7 whole entry, looked up): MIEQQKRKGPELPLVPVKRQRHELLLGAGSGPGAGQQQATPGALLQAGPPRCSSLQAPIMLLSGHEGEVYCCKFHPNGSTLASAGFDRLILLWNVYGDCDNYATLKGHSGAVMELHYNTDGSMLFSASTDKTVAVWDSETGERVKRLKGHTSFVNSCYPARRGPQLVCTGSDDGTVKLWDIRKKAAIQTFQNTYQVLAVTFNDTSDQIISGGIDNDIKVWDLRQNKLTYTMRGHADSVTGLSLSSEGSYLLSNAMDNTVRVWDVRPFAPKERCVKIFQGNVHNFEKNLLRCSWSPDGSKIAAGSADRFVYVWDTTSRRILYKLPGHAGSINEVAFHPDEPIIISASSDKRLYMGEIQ
inactive: [1] 0.017 | [2] -0.017 | [3] 0.065 | [4] -0.011 | entinostat -0.067 | vorinostat -0.018 | citarinostat -0.008 | silmitasertib 0.058 | [5] 0.04 | [6] -0.121

SUCLA2 (UniProt Q9P2R7)
inactive: [1] -0.021 | [2] -0.058 | [3] -0.128 | [4] -0.077 | entinostat 0.014 | vorinostat 0.107 | citarinostat 0.068 | silmitasertib -0.039 | [5] -0.028 | [6] -0.046

SRSF2 (UniProt Q01130)
inactive: [1] -0.056 | [2] 0.04 | [3] 0.139 | [4] -0.006 | entinostat -0.067 | vorinostat -0.057 | citarinostat -0.04 | silmitasertib -0.062 | [5] 0.059 | [6] -0.081

SNW1 (UniProt Q13573)
inactive: [1] 0.034 | [2] 0.019 | [3] 0.017 | [4] 0.02 | entinostat -0.056 | vorinostat -0.044 | citarinostat -0.019 | silmitasertib 0.062 | [5] 0.05 | [6] -0.05

SLC25A39 (UniProt Q9BZJ4)
inactive: [1] 0.059 | [2] -0.183 | [3] -0.345 | [4] -0.105 | entinostat 0.061 | vorinostat -0.05 | citarinostat -0.015 | silmitasertib 0.023 | [5] 0.073 | [6] 0.223

SP3 (UniProt Q02447)
inactive: [1] 0.15 | [2] -0.011 | [3] -0.033 | [4] 0.025 | entinostat 0.027 | vorinostat -0.026 | citarinostat -0.147 | silmitasertib 0.046 | [5] -0.02 | [6] 0.04

TBC1D23 (UniProt Q9NUY8)
inactive: [1] 0.015 | [2] -0.135 | [4] -0.009 | entinostat 0.06 | vorinostat 0.115 | citarinostat 0.045 | silmitasertib 0.02 | [5] -0.073 | [6] -0.047
active: [3] -0.33

TBK1 (UniProt Q9UHD2)
inactive: [1] 0.196 | [2] 0 | [3] -0.086 | [4] -0.118 | entinostat 0.055 | vorinostat -0.025 | citarinostat 0.064 | silmitasertib 0.057 | [5] -0.014 | [6] -0.029

TCERG1 (UniProt O14776)
inactive: [1] -0.026 | [2] -0.075 | [3] -0.123 | [4] -0.112 | entinostat 0.159 | vorinostat 0.129 | citarinostat 0.129 | silmitasertib 0.022 | [5] -0.153 | [6] 0

SMAP (UniProt O00193)
inactive: [1] 0.007 | [2] -0.021 | [3] 0.12 | [4] 0.013 | entinostat 0.016 | vorinostat -0.047 | citarinostat -0.029 | silmitasertib -0.033 | [5] 0.006 | [6] 0.02

TFAM (UniProt Q00059)
inactive: [1] -0.079 | [2] -0.006 | [3] 0.085 | [4] 0.011 | entinostat -0.035 | vorinostat 0.005 | citarinostat -0.151 | silmitasertib 0.011 | [5] 0.06 | [6] -0.115

SNRNP27 (UniProt Q8WVK2)
inactive: [1] 0.022 | [2] -0.015 | [3] -0.034 | [4] -0.043 | entinostat -0.024 | vorinostat -0.008 | citarinostat -0.003 | silmitasertib 0.06 | [5] 0.038 | [6] -0.025

SLC25A38 (UniProt Q96DW6)
Chain of UniProt Q96DW6 (Q96DW6 whole entry, looked up): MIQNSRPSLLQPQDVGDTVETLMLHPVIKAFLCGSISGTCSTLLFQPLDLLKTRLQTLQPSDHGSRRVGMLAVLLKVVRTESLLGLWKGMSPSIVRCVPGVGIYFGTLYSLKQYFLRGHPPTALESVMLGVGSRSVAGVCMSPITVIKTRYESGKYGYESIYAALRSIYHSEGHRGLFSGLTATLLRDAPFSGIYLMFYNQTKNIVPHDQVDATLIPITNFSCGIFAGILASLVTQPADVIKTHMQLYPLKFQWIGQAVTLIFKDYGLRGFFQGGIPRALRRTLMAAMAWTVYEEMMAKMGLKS
inactive: [1] 0.035 | [2] -0.068 | [3] -0.21 | [4] 0.06 | entinostat -0.049 | vorinostat -0.096 | citarinostat 0.02 | silmitasertib 0.069 | [5] -0.022 | [6] -0.028

TIMM21 (UniProt Q9BVV7)
inactive: [1] -0.041 | [2] -0.055 | [3] -0.087 | [4] -0.047 | entinostat -0.015 | vorinostat 0.04 | citarinostat 0.052 | silmitasertib 0.024 | [5] -0.016 | [6] -0.016

SMARCA5 (UniProt O60264)
Chain of UniProt O60264 (O60264 whole entry, looked up): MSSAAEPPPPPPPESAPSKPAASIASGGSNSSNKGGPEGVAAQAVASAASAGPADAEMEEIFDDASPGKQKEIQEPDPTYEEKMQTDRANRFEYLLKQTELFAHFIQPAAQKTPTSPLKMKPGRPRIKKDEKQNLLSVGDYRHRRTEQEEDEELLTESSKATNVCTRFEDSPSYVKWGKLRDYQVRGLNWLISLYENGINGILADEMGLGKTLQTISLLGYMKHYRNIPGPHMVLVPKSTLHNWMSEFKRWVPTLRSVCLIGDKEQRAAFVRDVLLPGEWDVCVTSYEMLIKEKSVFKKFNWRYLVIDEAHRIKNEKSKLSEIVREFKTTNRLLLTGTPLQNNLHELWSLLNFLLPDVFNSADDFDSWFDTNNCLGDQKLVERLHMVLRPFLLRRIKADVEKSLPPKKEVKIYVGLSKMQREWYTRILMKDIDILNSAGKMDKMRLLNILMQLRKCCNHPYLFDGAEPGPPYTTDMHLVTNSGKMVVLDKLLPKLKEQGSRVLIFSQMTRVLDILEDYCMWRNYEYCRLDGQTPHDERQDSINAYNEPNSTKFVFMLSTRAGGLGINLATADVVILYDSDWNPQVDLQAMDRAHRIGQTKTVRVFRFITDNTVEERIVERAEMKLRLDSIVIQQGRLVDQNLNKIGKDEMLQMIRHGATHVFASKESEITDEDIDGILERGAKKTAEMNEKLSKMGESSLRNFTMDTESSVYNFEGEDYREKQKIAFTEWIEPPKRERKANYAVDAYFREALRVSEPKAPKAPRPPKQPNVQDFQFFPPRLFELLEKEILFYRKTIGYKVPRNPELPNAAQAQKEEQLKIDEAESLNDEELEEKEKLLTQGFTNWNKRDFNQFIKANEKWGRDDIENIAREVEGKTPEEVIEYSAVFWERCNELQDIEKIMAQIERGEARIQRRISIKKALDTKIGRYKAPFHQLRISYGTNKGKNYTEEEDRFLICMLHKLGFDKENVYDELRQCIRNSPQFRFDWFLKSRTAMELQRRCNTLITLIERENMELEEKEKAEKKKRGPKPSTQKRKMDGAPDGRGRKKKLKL
inactive: [1] -0.084 | [2] -0.121 | [3] -0.095 | [4] -0.01 | entinostat 0.097 | vorinostat 0.204 | citarinostat -0.094 | silmitasertib 0.028 | [5] -0.034 | [6] 0.03

SRSF7 (UniProt Q16629)
inactive: [1] 0 | [2] 0.13 | [3] 0.525 | [4] 0.027 | entinostat -0.079 | vorinostat 0 | citarinostat -0.132 | silmitasertib -0.144 | [5] 0.357 | [6] -0.33

SPCS2 (UniProt Q15005)
inactive: [1] 0 | [2] -0.002 | [3] -0.072 | [4] 0.143 | entinostat 0.016 | vorinostat 0.024 | citarinostat 0.224 | silmitasertib -0.001 | [5] -0.021 | [6] 0.23

SNUPN (UniProt O95149)
inactive: [1] -0.031 | [2] -0.06 | [3] -0.095 | [4] -0.063 | entinostat 0.06 | vorinostat 0.027 | citarinostat -0.082 | silmitasertib 0.027 | [5] -0.077 | [6] 0.071

SNX12 isoform 1 (UniProt Q9UMY4)
inactive: [1] -0.022 | [4] 0.019 | entinostat 0.046 | vorinostat 0.035 | citarinostat 0.102 | silmitasertib 0.06 | [5] -0.081 | [6] -0.066
active: [2] -0.225 | [3] -0.22

STX17 (UniProt P56962)
inactive: [1] 0.027 | [2] -0.073 | [3] -0.096 | [4] 0.126 | entinostat -0.001 | vorinostat -0.02 | citarinostat 0.254 | silmitasertib 0.087 | [5] -0.026 | [6] -0.059

SMIM20 isoform 2 (UniProt Q8N5G0)
Chain of UniProt Q8N5G0 (Q8N5G0 whole entry, looked up): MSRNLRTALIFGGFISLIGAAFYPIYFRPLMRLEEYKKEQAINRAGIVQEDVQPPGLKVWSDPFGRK
inactive: [1] -0.056 | [2] -0.032 | [3] 0 | [4] 0.002 | entinostat 0.031 | vorinostat 0.057 | citarinostat -0.004 | silmitasertib -0.01 | [5] -0.154 | [6] -0.049

TLK2 isoform 2 (UniProt Q86UE8)
inactive: [1] -0.059 | [2] 0.049 | [3] -0.042 | [4] -0.037 | entinostat 0.036 | vorinostat 0.1 | citarinostat 0.016 | silmitasertib 0.034 | [5] -0.026 | [6] -0.052

TBC1D15 isoform 3 (UniProt Q8TC07)
Chain of UniProt Q8TC07 (Q8TC07 whole entry, looked up): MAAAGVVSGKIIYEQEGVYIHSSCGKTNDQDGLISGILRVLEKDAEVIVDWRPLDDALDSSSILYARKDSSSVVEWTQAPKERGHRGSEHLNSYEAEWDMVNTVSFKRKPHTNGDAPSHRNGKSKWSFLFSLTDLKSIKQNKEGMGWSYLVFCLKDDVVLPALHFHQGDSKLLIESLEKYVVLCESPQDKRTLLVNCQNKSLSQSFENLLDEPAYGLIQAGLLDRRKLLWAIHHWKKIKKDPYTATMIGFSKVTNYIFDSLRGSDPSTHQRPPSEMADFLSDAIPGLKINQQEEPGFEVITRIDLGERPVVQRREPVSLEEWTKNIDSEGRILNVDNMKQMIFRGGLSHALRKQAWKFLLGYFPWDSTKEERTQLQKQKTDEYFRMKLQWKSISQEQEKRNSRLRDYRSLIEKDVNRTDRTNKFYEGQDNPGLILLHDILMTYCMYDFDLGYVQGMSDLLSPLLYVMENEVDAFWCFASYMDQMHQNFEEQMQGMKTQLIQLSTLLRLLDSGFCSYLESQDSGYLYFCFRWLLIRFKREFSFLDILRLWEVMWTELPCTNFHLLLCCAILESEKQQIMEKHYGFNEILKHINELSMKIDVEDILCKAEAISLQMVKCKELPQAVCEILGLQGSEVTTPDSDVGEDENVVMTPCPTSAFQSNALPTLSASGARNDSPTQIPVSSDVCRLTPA
inactive: [1] -0.013 | [2] -0.086 | [3] -0.202 | [4] -0.033 | entinostat 0.118 | vorinostat 0.101 | citarinostat 0.036 | silmitasertib 0.071 | [5] -0.008 | [6] -0.059

SURF2 (UniProt Q15527)
Chain of UniProt Q15527 (Q15527 whole entry, looked up): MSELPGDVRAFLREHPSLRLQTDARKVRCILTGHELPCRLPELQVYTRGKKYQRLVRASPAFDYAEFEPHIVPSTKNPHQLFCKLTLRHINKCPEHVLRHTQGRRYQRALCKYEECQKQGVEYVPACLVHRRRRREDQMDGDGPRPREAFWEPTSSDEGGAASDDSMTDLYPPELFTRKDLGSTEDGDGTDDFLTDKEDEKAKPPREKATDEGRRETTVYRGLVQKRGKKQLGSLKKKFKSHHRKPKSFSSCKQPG
inactive: [1] 0.019 | [2] 0.076 | [3] 0.033 | [4] 0.088 | entinostat -0.012 | vorinostat -0.009 | citarinostat 0.06 | silmitasertib 0.079 | [5] -0.004 | [6] -0.018
